Reference: PubChem BioAssay AID588689 (Southern Research Specialized Biocontainment Screening …, 2011)
Where “and” joins values, the source holds several entries; their conditions need not be identical. Identical values can stand only once. The whole screen tested about 340,000 compounds, of which about 1,000 (0.29%) were called active. No stated cut-off is given here; in the data, inconclusive means inhibition above about 29% without an active follow-up result; inactive means below that. Not all results are given here. Results with a measured potency or affinity are listed apart.

Molecular target: Genome polyprotein (Dengue virus type 2 (strain 16681-PDK53)) (UniProt P29991)
Experiment: flavivirus cap methylation enzyme inhibition – biochemical, confirmation dose response, primary screen (AID 588689)
Details: Dengue-2 NS5 methyltransferase capping enzyme assay, at 25 µM, stronger effect = higher value
[1] = measured here: pilot screen replicate inhibition

Chain of Genome polyprotein (Dengue virus type 2 (strain 16681-PDK53)) (P29991 whole entry, looked up): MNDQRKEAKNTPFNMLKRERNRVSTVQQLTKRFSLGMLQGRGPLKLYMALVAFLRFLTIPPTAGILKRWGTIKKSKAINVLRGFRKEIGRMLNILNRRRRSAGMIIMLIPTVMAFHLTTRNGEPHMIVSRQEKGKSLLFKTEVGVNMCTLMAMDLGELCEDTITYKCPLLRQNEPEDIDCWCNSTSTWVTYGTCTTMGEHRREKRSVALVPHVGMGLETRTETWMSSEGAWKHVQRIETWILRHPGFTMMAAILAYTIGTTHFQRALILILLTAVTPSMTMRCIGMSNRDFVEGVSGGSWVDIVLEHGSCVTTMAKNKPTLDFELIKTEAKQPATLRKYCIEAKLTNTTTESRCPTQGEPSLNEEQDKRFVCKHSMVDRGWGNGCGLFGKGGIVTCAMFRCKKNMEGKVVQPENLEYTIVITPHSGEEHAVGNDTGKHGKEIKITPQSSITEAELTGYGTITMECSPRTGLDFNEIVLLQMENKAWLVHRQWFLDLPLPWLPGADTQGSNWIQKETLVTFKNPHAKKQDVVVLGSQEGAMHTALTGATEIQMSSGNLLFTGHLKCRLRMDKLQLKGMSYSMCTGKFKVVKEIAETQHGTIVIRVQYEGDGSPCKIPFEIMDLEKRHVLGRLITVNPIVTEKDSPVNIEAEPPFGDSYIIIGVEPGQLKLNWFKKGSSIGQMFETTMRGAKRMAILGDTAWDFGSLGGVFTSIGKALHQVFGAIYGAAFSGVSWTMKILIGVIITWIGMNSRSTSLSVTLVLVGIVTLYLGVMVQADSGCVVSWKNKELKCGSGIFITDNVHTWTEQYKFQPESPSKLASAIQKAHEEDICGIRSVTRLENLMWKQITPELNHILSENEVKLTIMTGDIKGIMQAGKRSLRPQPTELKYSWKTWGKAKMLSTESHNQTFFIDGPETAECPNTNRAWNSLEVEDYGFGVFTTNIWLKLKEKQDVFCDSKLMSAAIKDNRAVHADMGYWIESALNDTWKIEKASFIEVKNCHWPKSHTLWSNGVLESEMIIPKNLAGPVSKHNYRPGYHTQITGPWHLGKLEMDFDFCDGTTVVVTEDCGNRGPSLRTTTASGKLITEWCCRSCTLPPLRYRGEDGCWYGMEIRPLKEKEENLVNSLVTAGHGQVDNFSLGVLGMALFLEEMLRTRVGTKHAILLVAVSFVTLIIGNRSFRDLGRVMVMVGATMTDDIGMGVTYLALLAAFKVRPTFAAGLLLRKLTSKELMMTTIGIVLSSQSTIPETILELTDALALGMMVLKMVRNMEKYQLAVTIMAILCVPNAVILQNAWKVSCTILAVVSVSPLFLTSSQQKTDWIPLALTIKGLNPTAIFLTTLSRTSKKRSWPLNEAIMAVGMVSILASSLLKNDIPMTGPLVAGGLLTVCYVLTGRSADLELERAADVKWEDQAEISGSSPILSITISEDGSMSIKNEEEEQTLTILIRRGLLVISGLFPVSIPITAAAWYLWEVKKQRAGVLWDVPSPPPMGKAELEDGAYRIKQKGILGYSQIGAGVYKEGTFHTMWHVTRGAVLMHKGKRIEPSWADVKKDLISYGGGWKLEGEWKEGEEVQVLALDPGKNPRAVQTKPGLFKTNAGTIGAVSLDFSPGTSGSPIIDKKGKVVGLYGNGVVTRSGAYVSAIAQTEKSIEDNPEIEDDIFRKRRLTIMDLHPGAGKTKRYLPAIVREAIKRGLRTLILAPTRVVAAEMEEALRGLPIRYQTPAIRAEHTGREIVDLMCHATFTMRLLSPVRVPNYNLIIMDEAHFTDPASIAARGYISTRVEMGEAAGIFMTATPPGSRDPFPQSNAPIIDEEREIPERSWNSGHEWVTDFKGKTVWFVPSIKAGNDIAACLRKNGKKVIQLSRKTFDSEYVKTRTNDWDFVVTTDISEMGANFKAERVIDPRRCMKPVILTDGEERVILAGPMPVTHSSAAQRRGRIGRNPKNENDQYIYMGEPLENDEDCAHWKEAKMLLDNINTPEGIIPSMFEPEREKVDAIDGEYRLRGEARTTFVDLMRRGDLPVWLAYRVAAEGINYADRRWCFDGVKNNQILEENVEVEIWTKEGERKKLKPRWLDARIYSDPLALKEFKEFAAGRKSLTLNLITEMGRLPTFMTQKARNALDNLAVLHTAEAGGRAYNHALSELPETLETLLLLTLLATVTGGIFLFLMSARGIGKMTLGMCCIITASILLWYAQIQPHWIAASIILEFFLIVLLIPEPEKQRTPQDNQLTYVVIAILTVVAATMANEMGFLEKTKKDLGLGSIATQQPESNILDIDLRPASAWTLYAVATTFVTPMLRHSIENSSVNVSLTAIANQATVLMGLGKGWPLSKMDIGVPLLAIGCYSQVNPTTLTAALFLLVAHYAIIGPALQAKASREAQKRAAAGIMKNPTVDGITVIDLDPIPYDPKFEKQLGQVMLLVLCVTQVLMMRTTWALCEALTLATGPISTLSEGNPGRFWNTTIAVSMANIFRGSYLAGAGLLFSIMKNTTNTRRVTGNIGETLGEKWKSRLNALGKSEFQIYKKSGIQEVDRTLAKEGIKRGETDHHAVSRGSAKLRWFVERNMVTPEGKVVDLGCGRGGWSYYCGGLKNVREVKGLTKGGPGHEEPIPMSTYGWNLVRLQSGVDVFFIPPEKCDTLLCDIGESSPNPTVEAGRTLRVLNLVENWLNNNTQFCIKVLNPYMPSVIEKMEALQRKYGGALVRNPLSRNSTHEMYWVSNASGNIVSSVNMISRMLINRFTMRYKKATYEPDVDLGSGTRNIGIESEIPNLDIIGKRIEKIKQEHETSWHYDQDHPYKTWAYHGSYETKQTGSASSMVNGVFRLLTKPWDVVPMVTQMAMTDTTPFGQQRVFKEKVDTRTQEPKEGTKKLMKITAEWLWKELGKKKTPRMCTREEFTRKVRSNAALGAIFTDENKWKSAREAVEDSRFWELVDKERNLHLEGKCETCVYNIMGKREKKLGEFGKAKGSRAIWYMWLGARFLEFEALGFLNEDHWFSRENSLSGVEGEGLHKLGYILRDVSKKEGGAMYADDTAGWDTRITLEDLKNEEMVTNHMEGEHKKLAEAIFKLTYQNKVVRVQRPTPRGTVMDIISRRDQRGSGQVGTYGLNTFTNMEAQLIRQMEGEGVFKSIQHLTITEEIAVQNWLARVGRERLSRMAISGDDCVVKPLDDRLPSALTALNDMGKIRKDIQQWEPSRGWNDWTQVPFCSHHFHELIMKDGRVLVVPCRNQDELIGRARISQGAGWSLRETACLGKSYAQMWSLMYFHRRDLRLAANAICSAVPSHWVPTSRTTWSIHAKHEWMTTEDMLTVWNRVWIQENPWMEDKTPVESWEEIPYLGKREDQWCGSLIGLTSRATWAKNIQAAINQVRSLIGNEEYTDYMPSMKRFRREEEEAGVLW

Row | SMILES | inhibition | inhibition [1]
1 | C=CCOc1ccc(/C=N/NC(=O)C(C)Sc2ccccn2)cc1OC (centres undefined) | -7.22% (inactive) | 
2 | Cc1ccc(S(=O)(=O)N(C)C)cc1NC(=O)COC(=O)C1(c2ccccc2)CC1 | -4.44% (inactive) | 
3 | O=[N+]([O-])c1cccc(S(=O)(=O)Nc2ccc(S(=O)(=O)Nc3nccs3)cc2)c1 | -3.24% (inactive) | 
4 | O=[N+]([O-])c1ccccc1S(=O)(=O)Nc1ccc(S(=O)(=O)Nc2nccs2)cc1 | 3.56% (inactive) | 
5 | C/C(=N\NC(=O)c1cc(C)nc2ccccc12)c1ccccn1 | -2.29% (inactive) | 
6 | CC(=O)NC1=NN(C(C)=O)C(c2ccc(C(C)C)cc2)S1 (centres undefined) | 0.65% (inactive) | 
7 | COc1ccc(O)c(C(=O)c2cc(SCC(=O)O)c3nc4sc5c(c4c(=O)n3c2)CCCC5)c1 | 69.1% (inactive) | 
8 | O=C(O)CSc1cc(C(=O)c2ccccc2O)cn2c(=O)c3c(-c4ccccc4)csc3nc12 | 36.4% (inactive) | 
9 | CCc1cc(C(=O)N(Cc2ccccc2)c2c(N)n(CCOC)c(=O)[nH]c2=O)sc1C | -5.81% (inactive) | 
10 | CC(/C=C1\SC(=S)N(NC(=O)c2ccc(O)cc2)C1=O)=C\c1ccccc1 | 2.55% (inactive) | 
11 | CC(/C=C1\SC(=S)N(NC(=O)c2cccc(O)c2)C1=O)=C\c1ccccc1 | -2.56% (inactive) | 
12 | CC(/C=C1\SC(=S)N(NC(=O)c2ccc(C)cc2)C1=O)=C\c1ccccc1 | -6.45% (inactive) | 
13 | CC(/C=C1\SC(=S)N(NC(=O)c2ccccc2C)C1=O)=C\c1ccccc1 | 2.21% (inactive) | 
14 | COc1ccc([C@H]2/C=C\CN(S(=O)(=O)c3ccc(C)cc3)[C@@H](C)C(=O)N2Cc2ccc(F)cc2)cc1 | -6.14% (inactive) | 
15 | CC1CCCCN1CCCNC(=O)CN1C(=O)CSc2ccc(S(=O)(=O)N3CCOCC3)cc21 (centres undefined) | 0.89% (inactive) | 
16 | Cc1ccnc(SCC(=O)N2CCC(C(N)=O)CC2)n1 | 5.18% (inactive) | 
17 | O=C1CSCC(=O)N1Cc1ccc(Cl)c(Cl)c1 | 1.96% (inactive) | 
18 | CCC(Oc1ccccc1)C(=O)NCCOC (centres undefined) | -3.68% (inactive) | 
19 | CCOC(=O)c1c(/N=C/c2cccc([N+](=O)[O-])c2O)sc2c1CCC2 | 25.2% (inactive) | 
20 | CCOC(=O)c1c(/N=C/c2cc(OC)cc([N+](=O)[O-])c2O)sc(C)c1C | -0.36% (inactive) | 
21 | O=C(CCC(=O)c1ccc(F)cc1)Nc1cc(Cl)cc(Cl)c1 | -2.06% (inactive) | 
22 | CCOC(=O)c1ccc(CC(=O)c2ccc(O)cc2O)o1 | -4.07% (inactive) | 
23 | CCCc1cc(C(=O)Cc2ccc(C(=O)OCC)o2)c(O)cc1O | -23.9% (inactive) | 

Row | SMILES | inhibition | inhibition [1]
24 | Nc1ccc(C(=O)N/N=C/c2cn(Cc3ccccc3F)c3ccccc23)cc1 | -1.3% (inactive) | 
25 | O=C(O)c1ccc(N/N=C/c2cn(Cc3ccc(F)cc3)c3ccccc23)cc1 | 9.41% (inactive) | 
26 | COc1ccc(OCC(O)CN2CCOCC2)cc1 (centres undefined) | 7.33% (inactive) | 
27 | Cc1ccc[n+](-c2[nH]c(=O)sc2/C=N/N=C(\[O-])c2cccnc2)c1 | 7.25% (inactive) | 
28 | Cc1ccc(NS(=O)(=O)c2ccc(NS(=O)(=O)c3cccs3)cc2)cc1 | -2.07% (inactive) | 
29 | Cc1ccc(NS(=O)(=O)c2cccs2)nc1 | -0.32% (inactive) | 
30 | O=C(C[n+]1ccn(CCCNP2(=O)C=C(c3ccccc3)OC(c3ccccc3)=C2)c1)c1cccs1 | 6.89% (inactive) | 
31 | Cc1cccc(COCC(Cc2ccccc2)N2CCN(C(=O)c3cccc(C)c3)CCC2=O)c1 (centres undefined) | -1.6% (inactive) | 
32 | COc1ccc(-c2noc(CCC(=O)N3CCN(c4ccccc4C)CC3)n2)cc1 | -3.97% (inactive) | -0.01%
33 | O=C(O)c1cc(O)c2c(c1)C(=O)c1cccc(O)c1C2=O | 5.97% (inactive) | 
34 | COc1cccc2c1-c1c(O)cccc1C2=O | 9.88% (inactive) | 6.38%
35 | Nc1ncn(C(=S)Nc2ccccc2)n1 | 5.4% (inactive) | 
36 | COc1cccc(-c2nnc(Nc3nc4c(F)cccc4s3)o2)c1 | 3.39% (inactive) | 
37 | COc1cc(OC)cc(-c2nnc(Nc3nc4c(F)cccc4s3)o2)c1 | 0% (inactive) | 
38 | Cc1nc2cc(N3CCOCC3)c(NC(=O)C3CC3)cc2c(=O)n1Cc1ccccc1 | 0% (inactive) | 
39 | O=C(CSC1=NS(=O)(=O)c2ccccc21)Nc1ccccc1 | 25.7% (inactive) | 
40 | O=S1(=O)N=C(SCCO)c2ccccc21 | 1.39% (inactive) | 
41 | COc1cccc(CNS(=O)(=O)c2cc3c4c(c2)CCN4C(=O)CC3)c1 | -2.16% (inactive) | 
42 | CNC(=S)Nc1cc(C)ccc1OC(F)F | -3.09% (inactive) | 
43 | CCOC(=O)c1c(-c2cccc3ccccc23)csc1NC(=O)C1C2CCC(O2)C1C(=O)O (centres undefined) | 2.56% (inactive) | 
44 | CCOC(=O)c1c(NC(=O)C2C3CCC(O3)C2C(=O)O)sc(C)c1-c1ccc(C)cc1 (centres undefined) | 16.7% (inactive) | 
45 | CCOC(=O)c1c(NC(=O)C2C3CCC(O3)C2C(=O)O)sc2c1CCCC2 (centres undefined) | -0.74% (inactive) | 
46 | COC(=O)c1c(-c2ccc(C(C)(C)C)cc2)csc1NC(=O)C1C2CCC(O2)C1C(=O)O (centres undefined) | 10.8% (inactive) | 

Row | SMILES | inhibition | inhibition [1]
47 | O=C(Nc1nc2n(n1)C(c1ccc(F)cc1)CC(c1ccccc1)N2)c1ccco1 (centres undefined) | -3.83% (inactive) | 
48 | Cc1ccc2c(ccc[n+]2CC(=O)c2ccccc2)c1 | -3.89% (inactive) | 
49 | O=C(C1CCN(S(=O)(=O)c2ccccc2)CC1)N1CCN(c2ccccc2F)CC1 | -3.69% (inactive) | 
50 | COc1cc(OC)c(N2CC(C(=O)NCCC3=CCCCC3)CC2=O)cc1Cl (centres undefined) | -2.95% (inactive) | 
51 | O=C(O)c1cc(N=Nc2c(O)ccc3ccccc23)cc(C(=O)O)c1 | 20.4% (inactive) | 
52 | O=C(O)c1cc2ccccc2c(N=Nc2cccnc2)c1O | 0.81% (inactive) | 
53 | CN(Cc1ccccc1)S(=O)(=O)c1ccc(Cl)c(C(=O)N2CCC(C(N)=O)CC2)c1 | 4.28% (inactive) | 
54 | Cc1cccc(Cc2nnc(CCC(=O)N(C)CCc3ccccc3)o2)c1 | 10.8% (inactive) | 
55 | CN(C)C(=O)Cn1cc(S(=O)(=O)Cc2ccccc2)c2ccccc21 | -2.66% (inactive) | 
56 | CCCCNC(=O)c1sc(=S)n2c1[nH]c(=O)c1ccccc12 | 10.2% (inactive) | 
57 | O=C(NCc1ccco1)c1sc(=S)n2c1[nH]c(=O)c1ccccc12 | 0% (inactive) | 
58 | CC(=O)Nc1ccc2c(O)cc(S(=O)(=O)O)cc2c1 | -7.72% (inactive) | 
59 | O=S(=O)(O)c1cccc(N=Nc2c(O)ccc3ccccc23)c1 | 1.57% (inactive) | 
60 | Nc1cc(S(=O)(=O)O)cc2ccc(S(=O)(=O)O)cc12 | 7.17% (inactive) | 
61 | CN(C)c1ccc2cc(S(=O)(=O)O)cc(O)c2c1 | 81.6% (inactive) | 
62 | Cc1ccc(S(=O)(=O)c2cc(Nc3ccccc3)ccc2O)cc1 | 8.82% (inactive) | 
63 | Nc1ccc(C(=O)Nc2ccc3c(O)cc(S(=O)(=O)O)cc3c2)cc1 | 4.28% (inactive) | 
64 | Nc1ccc(Nc2ccccc2)c(S(=O)(=O)O)c1 | 54.5% (inactive) | 
65 | O=S(=O)(O)c1cc(O)c2ccc(Nc3ccccc3)cc2c1 | 8.94% (inactive) | 
66 | CN(C)/C=C1\NC(=S)N(c2ccc(Cl)cc2)C1=O | -20.4% (inactive) | 
67 | Cc1ccc(S(=O)(=O)N2CCN(Cc3csc(C)n3)CC2)cc1 | 2.27% (inactive) | 
68 | CC(C)CN(C(=O)COC(=O)CSc1ccc(Br)cc1)C1CCS(=O)(=O)C1 (centres undefined) | -3.62% (inactive) | 
69 | COc1cc(C=O)ccc1OCCOCCOc1ccc(Cl)cc1Cl | -6.82% (inactive) | 

Row | SMILES | inhibition | inhibition [1]
70 | Nc1cccc2cc(S(=O)(=O)O)ccc12 | 13.9% (inactive) | 
71 | Nc1cccc2c(O)cccc12 | 6.13% (inactive) | 
72 | O=C1c2ccccc2-c2nccnc21 | 1.62% (inactive) | 
73 | O=C1c2ccccc2-c2n[nH]c(=O)c3ccc(N4CCCCC4)c1c23 | -9.35% (inactive) | 
74 | C=CCNC(=S)N/N=C/c1ccccc1OCCOc1ccccc1 | 2.29% (inactive) | 
75 | CCN(CC)C(=O)CCSc1nnc(-c2ccncc2)o1 | -3.83% (inactive) | 
76 | Cc1ccc(OCC(=O)N[C@@H](C)c2nnc3ccccn23)cc1C | -6.18% (inactive) | 
77 | O=C(COC(=O)c1cccc(F)c1)Nc1cccc(S(=O)(=O)N2CCOCC2)c1 | -5.49% (inactive) | 
78 | COc1ccc(NC(=O)C2CCC(CNc3c(N4CCC(C)CC4)c(=O)c3=O)CC2)cc1OC (centres undefined) | -6.26% (inactive) and 8.76% (inactive) | 
79 | O=C(NNc1ccccc1)c1ccccc1 | -0.81% (inactive) | 
80 | COc1ccc(C(=O)NNc2ccccc2)cc1 | 4.46% (inactive) | 
81 | Cn1c(=O)[nH]c(=O)c2c1nc(N1CCOCC1)n2CCN1CCOCC1 | 1.62% (inactive) | 
82 | O=C(Nc1scc(-c2cccs2)c1C(=O)O)c1cccs1 | 22.9% (inactive) | 
83 | COc1ccc(-c2csc(NC(=O)c3ccccc3F)c2C(=O)O)cc1 | 11.1% (inactive) | 
84 | COc1ccc(-c2csc(NC(=O)c3cccs3)c2C(=O)O)cc1OC | -3.65% (inactive) | 
85 | Cc1ccccc1C(=O)Nc1scc(-c2ccc(Br)cc2)c1C(=O)O | 22.5% (inactive) | 
86 | COc1cc(C(=O)Nc2scc(-c3ccc(C)cc3)c2C(=O)O)cc(OC)c1OC | 3.47% (inactive) | 
87 | COc1cc(C(=O)Nc2scc(-c3ccccc3)c2C(=O)O)cc(OC)c1OC | 14.7% (inactive) | 
88 | Cc1ccc(Cn2ccc(NC(=O)c3cc(-c4ccc(Cl)cc4)on3)n2)cc1 | -1.39% (inactive) | 
89 | Oc1ccccc1C1OCC2(CO1)COC(c1ccccc1O)OC2 (centres undefined) | 1.95% (inactive) | 
90 | COc1cccc(-c2c(-c3cc(OC)cc(OC)c3)n(C)c3ccc(-c4ccc(OC)nc4)cc23)c1 | 2.45% (inactive) | 
91 | COC(=O)[C@@H](NC(=O)/C=C/c1ccc(OC)cc1)C(C)C | -9.35% (inactive) | 
92 | COc1ccc(NC(=O)N(C)C[C@@H]2OCc3cn(nn3)CCCC(=O)N([C@H](C)CO)C[C@H]2C)cc1 | -1.7% (inactive) | 
